According to PubChem BioAssay AID624117 (National Center for Advancing Translational Sciences (NCATS), 2012):
Results filed as inconclusive are left out. Active and inactive are the calls of the source. Calls follow the shape of the dose curve; as a rule, active = well fitted curve in the direction sought with a large enough effect; inconclusive = small, poorly fitted or top-dose-only effect, or another doubt; inactive = no such curve, though single readings can be large or run the other way.

Experiment: qHTS Assay for Rab9 Promoter Activators: Hit Validation Using Renilla Luciferase Read-Out
Details: Huh7 NPC1 promoter Renilla luciferase reporter, 24 h; series mostly up to 76.9 µM
From the text: Niemann Pick Type C (NPC) is a rare neurodegenerative lipidosis that is characterized by lipid storage in the endosomal/lysosomal system. Treatment modalities for this devastating disease are currently non-existent due to the severe obstacles associated with accessing the central nervous system with proteins or genes. The majority of mutations causing NPC disease are missense mutations that are distributed throughout the length of the NPC1 protein, with the most prevalent being the I1061T allele. Although NPC1 mutant proteins may be functional, they are typically trapped in the ER due to misfolding. […] We have developed and optimized a cell based renilla luciferase reporter assay in 1536 well format for the identification of up-regulators of the mutant NPC1 promoter. This assay presents data on the validation of hits from the primary screen, which used a firefly luciferase read-out. NIH Chemical Genomics Center [NCGC] NIH Molecular Libraries Probe Production centers Network [MLPCN] MLPCN Grant: MH089375 Assay Submitter (PI): Yiannis A. Ioannou
Huh7 cells stably expressing NPC promoter-luciferase will be seeded at 1,500 cells/well in 5 uL in 1,536-well white opaque plates with 23 nL/well of compound in DMSO solution. The assay plates will be incubated at 37 deg C for 24 hours, after which 3 uL/well BriteLite plus luciferase detection reagent mixture (Perkin Elmer) will be added. Luminescence signal will be measured in a ViewLux plate reader (Perkin Elmer) after a 10 minute incubation at the room temperature.

Potency, inactive:
Cc1ccc(C(=O)Nc2nnc(S(=O)(=O)N3CCOCC3)s2)cc1
O=C(CCN1C(=O)c2ccccc2C1=O)Nc1ccc(-c2nc3ccccc3s2)cc1
COc1cccc(C2Nc3ccccc3NC3=C2C(=O)CC(C)(C)C3)c1 (stereo not given)
COc1ccccc1OCCCC(=O)NCc1ccco1
COc1ccc(NC(=O)CN(C)C(=O)c2ccc(=O)[nH]c2)cc1
COC(=O)c1cn(NC(=O)C2CCCCC2)c(=O)c2ccccc12
Cc1ccc(N=Cc2sc(O)c3ccccc23)c(C)c1
O=C(CSc1nccn1Cc1ccco1)Nc1ccccc1F
C=CCc1ccc(OCCOCCNCCOC)c(OC)c1
COCc1cc(C)nc(N/N=C/c2ccc(-c3ccc(Cl)cc3[N+](=O)[O-])o2)c1C#N
CC1=C(C(=O)OC2CCCC(C)C2)C(c2ccccc2)NC(=O)N1 (stereo not given)
CCCCn1c(CCNC(=O)c2cccs2)nc2ccccc21
CCN(CC)S(=O)(=O)c1ccc(NCc2ccccn2)nc1
O=C(CSc1nnc(Cc2cc(=O)[nH]c(=O)[nH]2)n1-c1ccc(Cl)cc1)NC1CCCC1
CCN(C(=O)COC(=O)c1ccc(C=O)cc1)c1c(N)n(Cc2ccccc2)c(=O)[nH]c1=O
O=C(CCCn1c(=O)oc2ccccc21)N1CCN(c2ccccn2)CC1
Cc1nc(SCC(=O)NC(=O)NC(C)(C)C)nc(C)c1C
CCCOC(=O)Cn1cnc2scc(-c3ccc(OC)cc3)c2c1=O
O=C(Nc1nc2ccc(F)cc2s1)c1ccc(N2CCCC2=O)cc1
COc1ccc(-c2noc(N3CCCC(C(=O)Nc4ccccc4F)C3)n2)cc1 (stereo not given)
CCOc1cc(C2C(C#N)=C(N)Oc3n[nH]c(C)c32)ccc1OCCN1CCOCC1 (stereo not given)
COc1ccc(-c2csc(Nc3ncccn3)n2)cc1C
Cc1ccccc1NC(=O)CSc1ccc(-c2cccnc2)nn1
C=CCn1c(C)nnc1SCC(=O)Nc1nccs1
COC(=O)Nc1nc2ccc(Br)cc2s1
COc1ccc(NC(=S)NNC(=O)c2cccs2)cc1
Cc1ccc(NC(=O)c2c(O)c3ccccc3n(C)c2=O)nc1
COc1ccc([N+](=O)[O-])cc1COc1ccc2c(-c3ccccc3)cc(=O)oc2c1
CCCNC(=O)C1CCN(S(=O)(=O)c2ccc3[nH]c(=O)ccc3c2)CC1
O=C(O)C1=CC[C@@H](c2ccc(Cl)cc2)N(S(=O)(=O)c2ccc(Cl)cc2)[C@H]1c1ccccc1
O=C(COC(=O)c1ccc(-c2nnc(-c3ccccc3)o2)cc1)c1ccccc1
O=C(CSc1nnc(-c2ccccn2)o1)Nc1ccccc1F
O=C(NC(=S)Nc1ccc(CN2CCCCC2)cc1)c1cc2ccccc2o1
Cc1ccc(NC(=O)c2ncc(Cl)c(Cl)c2Cl)cc1C
Cc1ccc2nc(Nc3ccc(Cl)cc3)c3nncn3c2c1
COc1ccc(C2(CNC(=O)/C=C/c3ccco3)CCCC2)cc1OC
Cc1ccc(C#N)c(SCC(=O)Nc2nccs2)n1
N#C/C(=N\Nc1ccc(Cl)cc1)C(=N)N1CCCCC1
Cc1[nH]n(-c2cccc3ccccc23)c(=O)c1/C=N/c1sc2c(c1C#N)CCC2
NC(=O)C1(NC(=O)[C@@H]2CC3(CC(c4cccc(NC(=O)[C@@H]5CCC(=O)N5)c4)=NO3)CN2C(=O)c2ccccc2)CC1 (stereo not given in full)
